Molecules are shown by their SMILES. Screen size: about 280,000 compounds; about 2,600 (0.93%) were called active. About 8% were inconclusive and are not listed. Only a selection was taken, and actives are over-represented in it overall. Unmarked numbers belong to inactive results. The call rests on the fitted dose curve; in most records, active means well fitted curve in the direction sought with a large enough effect; inconclusive means small, poorly fitted or top-dose-only effect; inactive means flat fitted curve, though single readings scatter.
On the % scale 0 is the no-effect control and ±100 the full control effect; potency means the concentration at half of the fitted maximal effect; tags describe the fitted curve by direction and shape or compound fluorescence and quenching.

A short description of this assay: Counterscreen qHTS for Inhibitors of Tau Fibril Formation, Fluorescence Polarization. Further: nearly all actives have a fitted effect of over 55% in size. The following applies: tau K18 P301L (four-repeat tau fragment) Alexa594 fluorescence, heparin fibrillization; series mostly up to 57.7 µM; activity change, negative = decrease: at the top concentration. In short, it runs like this: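 Human K18 P301L tau (15 uM unlabeled plus 0.24 uM Alexa 594-labeled, final) in 100 mM sodium acetate pH 7 was mixed with compound and 20 uM heparin and incubated 6 hr at 37 C.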
In general terms: Counterscreens check selectivity or assay interference.
In the case of `COc1ccccc1/C=C/c1nc(C#N)c(NC(C)c2ccccc2)o1` (stereo not drawn), the Potency was 11.2 µM [quencher] (active).
For `O=[N+]([O-])c1ccccc1NCc1ccc(Cl)cc1`, the “activity change, negative = decrease” value is -16.6%.
With `Cc1cccc(Cn2c(CN3CCC(C(=O)NCc4ccccc4Cl)CC3)cc3ccccc32)c1`, the “activity change, negative = decrease” value was -1.33%.
Turning to `COc1cccc(NC(=S)NCc2ccco2)c1`, the “activity change, negative = decrease” value was 1.26%.
Turning to `CN=c1scc(-c2cc(OC)ccc2OC)n1/N=C/c1c(C)[nH]c2ccccc12`, the Potency is 12.6 µM [quencher] (active).
As to `CCOC(=O)C1CCCN(C(=O)c2ccc3c(c2)sc2nc(-c4ccc(CC)cc4)cn23)C1` (stereo not drawn), the “activity change, negative = decrease” value is 2.07%.
With `COc1ccc(NC(=O)c2cn(-c3ccccc3)nc2SC)cc1`, the Potency was 17.8 µM [quencher] (active).
Take `Cc1ccc(C)c(CNC(=O)c2cc3ccccn3n2)c1`: the “activity change, negative = decrease” value was -15.9%.
As to `COc1ccc2nc(Nc3nc(-c4ccncc4)cs3)sc2c1`, the Potency was 17.8 µM [quencher] (active).
For `CC1CCC(N2CC(=O)N(CCC3=CCCCC3)C(c3ccc(F)cc3)C2=O)CC1` (stereo not drawn), the “activity change, negative = decrease” value was 0.383%.
Turning to `CCSc1nc(-c2ccc(OC)cc2)cc(-c2ccc(OC)cc2)c1C#N`, the “activity change, negative = decrease” value is -20.3%.
Take `O=C(O)CCC(=O)NCc1ccc2[nH]c3c(c2c1)CCCC3`: the “activity change, negative = decrease” value was -1.4%.
As to `CCCN(CCC)S(=O)(=O)c1ccc(C(=O)Nc2sc3c(c2C(=O)OC)CCN(CC)C3)cc1`, the “activity change, negative = decrease” value is -6.21%.
As to `Cc1cc(Nc2ccccc2)n(C(=O)c2ccc(N)cc2)n1`, the Potency is 25.1 µM [quencher] (active).
For `CCN(CC)c1ccc2c(Nc3ccccc3)c(C=O)c(=O)oc2c1`, the “activity change, negative = decrease” value was -7.21%.
For `Oc1ccc(N=Cc2sc3ccccc3c2Cl)cc1`, the Potency was 10 µM [quencher] (active).
In the case of `COc1cccc(CNC(=O)Cc2csc3nc(-c4ccccc4)cn23)c1`, the “activity change, negative = decrease” value is -4.57%.
For the molecule `COc1cc(OC)cc(C(=O)Nc2ccc3nc(Nc4cccc(C(F)(F)F)c4)cc(C)c3c2)c1`, the Potency was 3.98 µM [quencher] (active).
Take `Cc1cc(NC(=O)c2cccc(Cl)c2)ccc1-c1cc2ccccc2oc1=O`: the “activity change, negative = decrease” value is -26.8%.
On the same count and under the same terms, for `CCOC(=O)c1c(NC(=S)Nc2ccccc2C)sc2c1CCC2` the value was -15.1%; for `CN(C)c1cccc(C(=O)Nc2nc3ccc(S(=O)(=O)NC(C)(C)C)cc3s2)c1`, -26.9%; for `O=c1[nH]c(N2CCN(Cc3ccc4c(c3)OCO4)CC2)nc2c1CCCC2`, 5.42%.
On to `COc1ccccc1CN1CCC(CNC(=O)c2cnn(-c3ccccc3Cl)c2C2CCN(C(=O)OC(C)(C)C)CC2)CC1`, for which the “activity change, negative = decrease” value was -15.9%.
Regarding `CCC(=O)N1CCc2cc(Br)cc(S(=O)(=O)CCC(=O)NCCc3ccc(OC)c(OC)c3)c21`, the “activity change, negative = decrease” value is -12.6%.
Turning to `COc1cc(/C=N/Nc2nc3ccccc3s2)ccc1O`, the Potency was 12.6 µM [quencher] (active).
Consider `CN(c1ccc(OCC(=O)NC2=NCCS2)cc1)S(=O)(=O)c1ccc(F)cc1`, for which the “activity change, negative = decrease” value was -15%.
As to `CN(C)CCCNC(=O)c1ccc2[nH]c3ccccc3c2c1`, the “activity change, negative = decrease” value is 0.618%.
As to `Cc1ccc(C(=O)Nc2c(C(=O)NC(C)(C)C)oc3ccccc23)cc1`, the “activity change, negative = decrease” value was -21.4%.
Still for that read-out and setting: the result for `O=C(Nc1ccncc1)c1cc2ccccc2o1` reads -8.25%; that for `Nc1nc(SCc2ccccc2Cl)n[nH]1`, -6.77%; that for `O=C(Nc1ccccc1)Nc1nc2ccccc2s1`, -24.8%.
The same measure, in the same setting: for `CCc1cc2c(cc3c(=O)n(CC(=O)N4CCN(c5cc(Cl)ccc5C)CC4)ncn32)s1` the value was 0.522%.
For `COc1cc(NC(=O)Cn2nc(-c3ccc(C)c(C)c3)ccc2=O)cc(OC)c1`, the “activity change, negative = decrease” value is -3.4%.
As to `Nc1cccc(CCc2nc3ccccc3[nH]2)c1`, the “activity change, negative = decrease” value is -26.2%.
On to `COc1ccc(S(=O)(=O)c2cn(C)c3cc(N4CCCCC4)c(F)cc3c2=O)cc1`, for which the “activity change, negative = decrease” value was -3.74%.
Same read-out and setting: the result for `Cc1ccc(C)c2sc(NC(=O)c3ccc(S(=O)(=O)N4CCCC4)cc3)nc12` reads -21.1%; that for `CCOCCc1nn2c(=O)cc(COC(=O)CNC(=O)c3ccc(C(C)(C)C)cc3)nc2s1`, -6.12%.
On to `CCCNC(=O)C1CCC(Cn2c(=O)c3sccc3n(Cc3ccccc3F)c2=O)CC1` (stereo not drawn), for which the “activity change, negative = decrease” value was 9.61%.
`Cc1cc(O)ccc1-c1cnc2ccccc2n1`: the “activity change, negative = decrease” value is -23.3%.
On the same count and under the same terms, the result for `CC(=O)N1CCCc2cc(S(=O)(=O)N3CCC(C(=O)NCc4ccc(F)cc4)CC3)ccc21` reads -8.19%.
`COc1ccc(NC(=O)c2cnc(Nc3ccc(C)c(Cl)c3)c3ccccc23)cc1OC`: the “activity change, negative = decrease” value is -13%.
`COc1ccc2[nH]cc(/C=C(/C#N)S(=O)(=O)c3ccccc3)c2c1`: the Potency is 25.1 µM [quencher] (active).
As to `CCc1ccc(NC(=O)C2CCCN2S(=O)(=O)c2ccc3nc(-c4ccccc4)[nH]c3c2)cc1` (stereo not drawn), the Potency is 25.1 µM [quencher] (active).
Take `Cc1ccc(/C=C(\C#N)C(=O)Nc2cc(C)ccc2C)cc1`: the “activity change, negative = decrease” value was -9.9%.
Same read-out and setting: for `CCCCN(CC)CCCNC(=O)c1nn(C)c2c1CSc1ccccc1-2` the value was -8.6%.
As to `CCOc1ccccc1NC(=O)CN1CCCN(Cc2cccc(Cl)c2)S1(=O)=O`, the “activity change, negative = decrease” value is -16.6%.
In the case of `CCc1ccc(NC(=O)c2cnc3c(-c4ccccc4)c(C)nn3c2C)cc1`, the “activity change, negative = decrease” value is -13.4%.
With `CCOc1ccc(-c2nc(N)ncc2-c2ccccc2OC)c(O)c1`, the “activity change, negative = decrease” value was -28.8%.
With `CC(=O)NCCc1nc2cc(NC(=O)c3ccccc3)ccc2n1C`, the “activity change, negative = decrease” value was -1.64%.
Turning to `COC(=O)c1sccc1S(=O)(=O)N(CC(=O)Nc1ccc(C)c(F)c1)c1ccc(C)c(C)c1`, the “activity change, negative = decrease” value is -26.5%.
`COc1ccc(C2CC(=O)Nc3cc(C)c(C)cc32)c(OC)c1OC` (stereo not drawn): the “activity change, negative = decrease” value was -17.8%.
Regarding `COc1ccc2nc(Nc3nc4ccc(NC(C)=O)cc4s3)sc2c1`, the Potency is 12.6 µM [quencher] (active).
Take `Cc1ccc(Nc2nc(-c3ccc(O)cc3O)cs2)nc1`: the Potency is 8.91 µM [quencher] (active).
For `O=C(Nc1ccc2ccccc2c1)Nc1ccc2snnc2c1`, the Potency is 4.47 µM [quencher] (active).
In the case of `O=C(CC1N=C2c3ccccc3N=C(SCc3cccc(Cl)c3)N2C1=O)NCc1ccc2c(c1)OCO2` (stereo not drawn), the “activity change, negative = decrease” value is -27.4%.
Still for that read-out and setting: for `CC(=O)Nc1ccc(NC(=O)C2CCCN(S(=O)(=O)c3ccc4c(c3)CCCC(=O)N4)C2)cc1` (stereo not drawn) the value was 2.46%; for `NS(=O)(=O)c1ccc(CCNC(=O)Nc2ccc(Cl)cc2)cc1`, 15.1%.
As for `CCC1CCCCN1C(=O)Cn1c(=O)n(CCCCCC(=O)NCc2ccccc2)c(=O)c2sccc21` (stereo not drawn), the “activity change, negative = decrease” value is -9.54%.
Still for that read-out and setting: for `CCN(CC)c1ccc(/C=N/Nc2nc(C)cc(C)n2)c(O)c1` the value was 2.1%; for `Cc1[nH]c2ccccc2c1CCN(Cc1cccs1)C(=S)NC(C)(C)C`, -17.2%; for `O=c1cc(O)nc(SCc2ccccc2Cl)[nH]1`, -4.9%.
For `O=C(Nc1ccc(S(=O)(=O)N2CCC(c3nc4ccccc4s3)CC2)cc1)c1ccccc1F`, the “activity change, negative = decrease” value was 2.89%.
`CC1(C)CC(=O)c2ccc(O)cc2O1`: the “activity change, negative = decrease” value was 3.8%.
